The text below walks through data of PubChem BioAssay (NCI).

The panel holds about 83,000 compounds, 20% with a hit somewhere; the sample as a whole holds those more often.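 96-well plates, one dose, 48 hours. Percent growth reported; active if below 10.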 Values without a mark were called inactive. Calls of active or inactive are those of the source.

Some test systems named below: SK-MEL-2 melanoma; EKVX NSCLC; SN12C renal; UO-31 renal; TK-10 renal; ACHN renal; CAKI-1 renal; A498 renal; MOLT-4 leukemia; CCRF-CEM leukemia.
Holding throughout (experiment): NCI-60 one-dose screen, 48 h (100 = growth as untreated, 0 = no growth, -100 = all killed)
Settings in all cases: 10 µM unless noted

`CCOC(=O)C(=O)/C(=C\c1ccc(Cl)cc1)C(=O)N1C(=S)NC(=O)C1CC(C)C` (configuration not stated): the growth is 112% in the assay on SK-MEL-2 melanoma; 91% with EKVX NSCLC; 96.9% in the assay on SN12C renal; 86.1% in the assay on UO-31 renal; 135% in the assay with TK-10 renal; 99.5% in the assay with ACHN renal. Besides, the growth in the assay with CAKI-1 renal is 91.3%; in the assay on A498 renal, 102%; in the assay with MOLT-4 leukemia it was 98.4%.
With `CS(=O)(=O)Nc1cc(-c2ccc3ncc(C#N)c(N[C@H](CO)c4ccccc4)c3c2)cnc1Cl`, the growth was 10.3% in the assay with SK-MEL-2 melanoma; 66.9% in the assay on EKVX NSCLC; 31.1% in the assay on SN12C renal; 43.4% with UO-31 renal; 34.8% in the assay with TK-10 renal; 81.4% with ACHN renal. The values for the growth in the assay on CAKI-1 renal, in the assay with A498 renal and in the assay on MOLT-4 leukemia were 33.3%, 7.35% (active) and 14.7%, respectively.
Consider `COc1cccc(O)c1/C=C(/C)c1ccc2c(OC)cccc2[o+]1`, for which the growth was 107% in the assay on SK-MEL-2 melanoma; 96.5% in the assay with EKVX NSCLC; 99.5% in the assay on SN12C renal; 79.7% with UO-31 renal; 140% with TK-10 renal; 98.9% in the assay on ACHN renal. Besides, the growth in the assay with CAKI-1 renal was 90.3%; with A498 renal, 95.7%; with MOLT-4 leukemia, 107%.
As to `C=CCn1c(SCC(=O)Nc2ccc(C(=O)/C=C/c3cc(OC)c(OC)c(OC)c3)cc2)nnc1-c1c[nH]c2ccccc12`, the growth in the assay on SK-MEL-2 melanoma was 101%; with EKVX NSCLC, 73.7%; with SN12C renal, 34.1%; with UO-31 renal, 43.5%; with TK-10 renal, 144%; with ACHN renal it was 52.2%. Moreover, the figures for the growth in the assay on A498 renal, with CCRF-CEM leukemia and with MOLT-4 leukemia were 44%, 5.4% (active) and 2.78% (active), respectively.
Turning to `N#Cc1cccc(CN2CCC3=C(C2)C(=O)N(Cc2ccc(Cl)cc2)C2=NCCCN23)c1`, the growth is 26.4% in the assay on SK-MEL-2 melanoma; 29% in the assay on EKVX NSCLC; 22.1% with SN12C renal; 37.4% in the assay with UO-31 renal; 60.4% in the assay with TK-10 renal; 38.4% in the assay on ACHN renal. Also, the results for the growth in the assay on A498 renal, with CCRF-CEM leukemia and with MOLT-4 leukemia were 15.4%, 37.1% and 48.3%, respectively.
As for `CCC1=Cc2cc(OC)ccc2OC12C=Cc1cc(OC)ccc1O2` (configuration not stated), the growth was 52.5% in the assay with SK-MEL-2 melanoma; 46.2% with EKVX NSCLC; 34.8% with SN12C renal; 53% with UO-31 renal; 100% with TK-10 renal; 45% with ACHN renal. Further, the growth was 3.41% (active) in the assay with A498 renal, 10.9% in the assay on CCRF-CEM leukemia and 11% in the assay with MOLT-4 leukemia.
For `CC/C(=C/c1c(O)cccc1OC)c1ccc2c(OC)cccc2[o+]1`, the growth in the assay on SK-MEL-2 melanoma was 107%; in the assay with EKVX NSCLC, 97.9%; in the assay with SN12C renal, 96.9%; with UO-31 renal, 93.5%; in the assay on TK-10 renal, 121%; in the assay with ACHN renal, 99.2%. In addition, the figures for the growth in the assay with A498 renal, with CCRF-CEM leukemia and with MOLT-4 leukemia were 102%, 102% and 104%, respectively.
For `O=C1CCC(N2C(=O)c3ccc(NS(=O)(=O)c4ccccc4OC(F)(F)F)cc3C2=O)C(=O)N1` (configuration not stated), the growth in the assay with SK-MEL-2 melanoma is 83.7%; in the assay on EKVX NSCLC, 78.8%; in the assay with SN12C renal it was 47.8%; with UO-31 renal it was 3.53% (active); in the assay with TK-10 renal, 63.4%; in the assay with ACHN renal, 87.5%. Besides, the growth in the assay with A498 renal was 28.5%; with CCRF-CEM leukemia it was 13.2%; with MOLT-4 leukemia, 2.34% (active).
Turning to `O=C(O)c1ccc(-n2cc(CNc3cc(F)c(F)c(F)c3)c(-c3cccc(F)c3)n2)cc1`, the growth in the assay with SK-MEL-2 melanoma was 79.6%; with EKVX NSCLC, 65.5%; in the assay on SN12C renal, 91.3%; in the assay on UO-31 renal it was 77%; with TK-10 renal, 128%; in the assay on ACHN renal it was 77.4%. In addition, the growth in the assay with A498 renal was 99.4%; in the assay on CCRF-CEM leukemia, 92.3%; in the assay on MOLT-4 leukemia, 79.8%.
As to `CC/C(=C/c1cc(OC)ccc1O)c1ccc2cc(OC)ccc2[o+]1`, the growth was 71.8% in the assay on SK-MEL-2 melanoma; 76.3% in the assay on EKVX NSCLC; 73.9% in the assay on SN12C renal; 68.7% with UO-31 renal; 116% with TK-10 renal; 58.5% in the assay on ACHN renal. For the same molecule, the growth was 29.5% in the assay on A498 renal, 39.3% in the assay with CCRF-CEM leukemia and 53.4% in the assay with MOLT-4 leukemia.
On to `COc1ccc2c(c1)c(CC(=O)[Se]CC#N)c(C)n2C(=O)c1ccc(Cl)cc1`, for which the growth was 39.3% with SK-MEL-2 melanoma; -2.11% (active) in the assay with EKVX NSCLC; 74% in the assay with SN12C renal; -3.23% (active) in the assay on UO-31 renal; -5.49% (active) with TK-10 renal; 12% in the assay with ACHN renal. The growth with A498 renal was -17.1% (active); with CCRF-CEM leukemia, 8.66% (active); with MOLT-4 leukemia it was 10.8%.
Regarding `NC(N)=Nc1ccc(Oc2cccc(NC(N)=Nc3ccc(I)cc3F)c2)cc1`, the growth was 85.9% in the assay on SK-MEL-2 melanoma; 71.6% with EKVX NSCLC; 54.3% in the assay on SN12C renal; 95.7% with UO-31 renal; 85.7% with TK-10 renal; 101% with ACHN renal. The growth is 86.8% in the assay on A498 renal, 77.3% in the assay on CCRF-CEM leukemia and 78.9% in the assay on MOLT-4 leukemia.
Take `COc1c(N2CC3CCCNC3C2)c(F)cc2c(=O)c(C(=O)N/N=C/c3ccc4c(c3)OCO4)cn(C3CC3)c12` (configuration not stated): the growth with SK-MEL-2 melanoma was 103%; in the assay with EKVX NSCLC, 66.6%; in the assay with SN12C renal it was 82.9%; with UO-31 renal it was 64.9%; with TK-10 renal it was 124%; in the assay with ACHN renal it was 85.3%. Further, the figures for the growth with A498 renal, in the assay with CCRF-CEM leukemia and with MOLT-4 leukemia were 105%, 31.7% and 59.3%, respectively.
